According to PubChem BioAssay:

Test: small-molecule microarray binders of probe aShh, primary screen, biochemical, biotinylated probe, 635/667 nm fluorescence (AID 1114);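 also: probe is biotin-labelled aShh protein from a stem cell growth factor screen; measures binding of labelled protein to compounds printed on the slide; score merges feature fluorescence at 667 nm with signal-to-noise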
Settings: higher = more signal

| SMILES | composite z-score |
| --- | --- |
| [N-]=[N+]=Nc1ccccc1C[C@@]1(C(=O)N2CCOCC2)N=C(c2ccc(OCCCO)cc2)O[C@@H]1c1ccccc1 | 0.771 |
| [N-]=[N+]=Nc1ccccc1C[C@]1(C(=O)O)COC(c2ccc(OCCCO)cc2)=N1 | 0.232 |
| COCCOC(=O)N1C(=O)[C@@]2(c3cc(C#CC4=CCCCC4)ccc31)[C@H](c1ccccc1OCCO)N1[C@H](c3ccccc3)[C@H](c3ccccc3)OC(=O)[C@H]1[C@@H]2C(=O)N1CCN(c2ncccn2)CC1 | 0.0048 |
| O=C1O[C@@H](c2ccccc2)[C@@H](c2ccccc2)N2[C@@H](c3ccc(OCCO)cc3)[C@]3(C(=O)Nc4ccc(C#CC5=CCCCC5)cc43)[C@@H](C(=O)NC[C@H](O)c3ccccc3)[C@H]12 | -0.398 |
| [N-]=[N+]=Nc1ccccc1C[C@]1(C(=O)NCCN2CCOCC2)COC(c2ccc(OCCCO)cc2)=N1 | -0.221 |
| O=C1OCCC=C[C@H]2OC34C=CCN(Cn5nnc6ccccc65)C(=O)[C@H]3N(CCCO)C(=O)[C@@H]4C12 (stereo not given in full) | -0.388 |
| CC(C)[Si](C#C[Si](C(C)C)(C(C)C)C(C)C)(O[C@H](c1ccccc1)c1cn(Cc2ccccc2)nn1)C(C)C | -0.0769 |
| CC(C)N1C(=O)C[C@@](C(=O)O)(c2ccc([N+](=O)[O-])cc2)[C@H]1c1ccc(CO)cc1 | -0.153 |
| C=CCC(OC(C)=O)[C@@H]1[C@@H](N(Cc2ccc(-c3ccccc3)cc2)C(=O)c2ccc(-c3ccccc3)cc2)c2cc(OCCCO)ccc2N1C(=O)c1ccc2ccccc2c1 (stereo not given in full) | 0.0141 |
| COc1ccc([Si](C)(C)[C@@H]2[C@@H](CCO)O[C@]3(C(=O)N(Cc4ccccc4)c4ccc(N5CCOC5=O)cc43)[C@H]2C)cc1 | -0.0793 |
| [N-]=[N+]=Nc1ccccc1C[C@]1(C(=O)NCC(O)CO)COC(c2ccc(OCCCO)cc2)=N1 (stereo not given in full) | 0.275 |
| CN(C)CCCCCCNC(=O)[C@@H]1C[C@@H]2C(=O)N3CCC[C@H]3C(=O)N2[C@@H]1c1cccc(OCCO)c1 | 0.176 |
| CCOC(=O)C[C@H]1[C@H](OC(=O)c2cc3ccccc3oc2=O)[C@@H](NC(=O)c2ccccc2)c2cc(OCCCO)ccc2N1C(=O)c1ccccc1 | 0.0121 |
| O=C1C2C=CC(C(O)c3cccc(O)c3)N(Nc3ccc([N+](=O)[O-])cc3)C2C(=O)N1c1ccccc1 (stereo not given) | 0.0022 |
| C=CC[C@@]1(C(=O)NCCCOC)N=C(c2ccc(OCCCO)cc2)O[C@@H]1c1ccccc1 | -0.102 |
| CCCCC(=C=CC[C@H](O)c1ccc(OCCO)cc1)CCO | -0.154 |
| C=C(C(=O)CC[C@H](OC(=O)c1ccccc1-c1ccccc1C(=O)O)c1cccc(OCCO)c1)C(C)C | -0.0605 |
| COC(=O)[C@]1(CCS(=O)(=O)c2ccccc2)N=C(c2ccc(OCCCO)cc2)O[C@@H]1c1ccccc1N=[N+]=[N-] | 0.232 |

| SMILES | composite z-score |
| --- | --- |
| C=C(/C(=C/C[C@H](OC(=O)c1ccncc1)c1ccc(CO)o1)c1cnc2ccccc2c1)C(C)C | -0.15 |
| CC[C@@H]1C=C(C(=O)O)[C@H](c2ccc(C#N)cc2)N1S(=O)(=O)c1ccc(C)cc1 | -0.0324 |
| CCCCCCCCCCC(O)C1C=CC2C(=O)N(c3ccccc3)C(=O)C2N1Nc1ccc(C#N)cc1 (stereo not given) | -0.164 |
| CC[C@@H]1C=C(C(=O)O)[C@H](c2ccccc2)N1S(=O)(=O)c1ccc(C)cc1 | 0.162 |
| O=C1O[C@H](c2ccccc2)[C@H](c2ccccc2)N2[C@H]1[C@@H](C(=O)O)[C@]1(C(=O)Nc3ccc(C#CCCO)cc31)[C@H]2c1ccccc1OCCO | 0.0141 |
| O=C1C2C=CC(C(O)c3ccco3)N(Nc3ccccc3F)C2C(=O)N1c1ccccc1 (stereo not given) | 0.184 |
| COc1ccc([Si](C)(C)[C@@H]2[C@@H](CCO)O[C@]3(C(=O)N(Cc4cccc(NC(=O)[C@H](C)O)c4)c4ccccc43)[C@H]2C)cc1 | 0.223 |
| CC(C)N1C(=O)C[C@@](C(=O)NC2CC2)(c2ccc([N+](=O)[O-])cc2)[C@H]1c1ccc(CO)cc1 | -0.0709 |
| Oc1ccc2cc[n+](Cc3cc4c(cc3Br)OCO4)cc2c1 | -0.0769 |
| CCOC(=O)C[C@H]1[C@H](OC(=O)c2ccc(-c3ccccc3)cc2)[C@@H](NC(=O)CC(C)C)c2cc(OCCCO)ccc2N1C(=O)c1ccc2ccccc2n1 | 0.0723 |
| CCCCC(CC)C(O)C1C=CC2C(=O)N(c3ccccc3)C(=O)C2N1Nc1ccccc1F (stereo not given) | 0.341 |
| CCOC(=O)C[C@H]1[C@H](OC(=O)c2ccccc2-c2ccccc2)[C@@H](NC(=O)c2ccc3ccccc3n2)c2cc(OCCCO)ccc2N1C(=O)Cc1ccc(OC)cc1 | -0.182 |
| COCCCNC(=O)[C@@]1(CCC(=O)OC(C)(C)C)N=C(c2ccc(OCCCO)cc2)O[C@H]1c1ccccc1N=[N+]=[N-] | 0.0326 |
| OCCCC1=CC(c2ccc(CN3CCCC3)cc2)N(Cc2cc3c(cc2Br)OCO3)CC1 (stereo not given) | 0.0611 |
| CCOC(=O)C[C@H]1[C@H](OC(=O)Cc2ccc3c(c2)OCO3)[C@@H](NC(=O)C2CCCCC2)c2cc(OCCCO)ccc2N1C(=O)c1ccccc1 | -0.147 |
| COCC(=C=CC[C@H](O)c1ccccc1OCCO)C[C@H](O)c1ccccn1 | -0.214 |
| [N-]=[N+]=NCc1ccccc1[C@@H]1OC(c2ccc(OCCCO)cc2)=N[C@]1(CCS(=O)(=O)c1ccccc1)C(=O)O | 0.0469 |
